From PubChem
Avidin fluor = compound fluoresces at 488/530 nm on avidin beads | compound fluorescence 488/530 nm, flow cytometry; hits give high values | fluorescence (KMESF) at 10 µM | hit rate 0.38% among 220,000 | AID 1775; in the data active = fluorescence above about 47
GSH bead fluor = GSH bead compound fluorescence profile. GSH beads flow cytometry, compound fluorescence 488/530 nm; hits give high values. fluorescence (KMESF) at 10 µM. hit rate 0.25% among 190,000; in the data active = fluorescence above about 89;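 note: glutathione beads carrying GST-tagged Bcl family fusion proteins plus one bare bead set; values are compound well signal with DMSO vehicle wells as background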
RGS4-Gao reg = modulates binding of RGS4 to human Galphao | binding response (% of control), % at 10 µM | Multiplexed bead flow cytometry; actives lie on both sides | AID 1415 | hit rate 0.33% among 220,000; in the data active = binding response below about 49% or above about 150%; inactive = in between;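 note: fluorescent Galphao activated with aluminum fluoride binding bead-coupled RGS4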
Target sequence (P09471 whole entry, looked up): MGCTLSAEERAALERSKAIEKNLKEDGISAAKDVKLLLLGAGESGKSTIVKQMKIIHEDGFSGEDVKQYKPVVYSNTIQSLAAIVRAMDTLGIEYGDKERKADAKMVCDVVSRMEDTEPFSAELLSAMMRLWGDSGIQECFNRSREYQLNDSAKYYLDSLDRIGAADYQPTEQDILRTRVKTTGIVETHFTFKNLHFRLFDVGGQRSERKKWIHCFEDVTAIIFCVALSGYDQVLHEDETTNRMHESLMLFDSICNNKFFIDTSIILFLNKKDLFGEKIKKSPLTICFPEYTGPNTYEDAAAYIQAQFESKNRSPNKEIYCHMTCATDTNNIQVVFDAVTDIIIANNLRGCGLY
RGS8-Gao reg = human RGS8-Galphao interaction regulation. P09471. multiplexed bead flow cytometry, RGS8-Galphao binding; actives lie on both sides. response (percent of control binding), % at 10 µM. hit rate 0.34% among 220,000; in the data active = response below about 60% or above about 140%; inactive = in between;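 note: Galphao activated as the GDP aluminium fluoride complex binding bead-coupled RGS8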
RGS16-Gao = RGS16-Galphao interaction regulator (human); hit rate 0.38% among 220,000; bead-based flow cytometry RGS16-Galphao binding, fluorescence; actives lie on both sides; O15492+P09471; binding response (% of control), % at 10 µM; AID 1441;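 note: Galphao activated by GDP with aluminum fluoride before binding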
RGS7-Gao reg = regulators of human RGS7-Galphao interaction; Multiplexed bead flow cytometry, RGS7-Galphao binding; actives lie on both sides; binding response (% of control), % at 10 µM; P09471; hit rate 0.35% among 220,000; in the data active = binding response below about 49% or above about 150%; inconclusive = no clear call, values can overlap the other calls; inactive = in between;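 note: fluorescent Galphao held in activated GDP-AlF4 state binding bead-coupled RGS7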
RGS-Gao = modulates binding between human RGS4 and Galphao; multiplexed bead flow cytometry, RGS–Galpha-o binding; shares compounds with RGS16-Gao; hit rate 99% among 1,600; AID 1504; RGS4–Galpha-o binding response, % at 10 µM;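 note: fluorescently labeled Galpha-o bound to GDP with aluminium fluoride binding biotinylated RGS beads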
Target sequence (P09471 whole entry, looked up): as above
Target sequence (P49798 whole entry, looked up): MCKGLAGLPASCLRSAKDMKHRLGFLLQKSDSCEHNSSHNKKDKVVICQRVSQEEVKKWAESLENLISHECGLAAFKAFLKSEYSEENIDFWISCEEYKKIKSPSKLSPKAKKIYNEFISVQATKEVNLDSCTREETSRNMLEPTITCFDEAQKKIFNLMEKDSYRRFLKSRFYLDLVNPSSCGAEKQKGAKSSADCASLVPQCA
Avidin counter = interferes with biotinylated probe binding to avidin beads; shares compounds with RGS16-Gao; streptavidin beads, fluorescein-biotin binding, flow cytometry; inhibition, % at 10 µM; 1,700 tested, under 10 active; AID 1783;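 active = inhibition above 50%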;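 note: median green fluorescence of gated singlet beads compared with DMSO control wells; 0% = DMSO wells and 100% = complete loss of bead fluorescence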
RGS8-Gao confirm = RGS8-Galphao interaction regulation, single point confirmation; binding response (% of control), % at 10 µM; hit rate 3% among 1,700; AID 1836; bead-based flow cytometry RGS8-Galphao binding, fluorescence; actives lie on both sides; shares compounds with RGS16-Gao; in the data active = binding response below about 72% or above about 130%; inactive = in between;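 note: Galphao activated as GDP AlF4 complex before binding bead RGS8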
RGS7-Gao single = confirmation of regulators of human RGS7-Galphao interaction; shares compounds with RGS16-Gao; bead-based flow cytometry RGS7-Galphao binding; actives lie on both sides; response (percent of control binding), % at 10 µM; hit rate 7.8% among 1,700; in the data active = response below about 75% or above about 130%; inactive = in between;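 note: fluorescent Galphao activated with GDP and aluminum fluoride binding bead-coupled RGS7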
RGS16-Gao conf = confirmation of regulators of human RGS16-Galphao interaction; hit rate 4% among 1,700; response (% of control binding), % at 10 µM; bead-based flow cytometry, RGS16-Galphao binding; actives lie on both sides; AID 1838; shares compounds with RGS16-Gao; in the data active = response below about 74% or above about 130%; inactive = in between;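 note: Galphao activated as the GDP aluminium fluoride complex binding bead-coupled RGS16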
RGS4-Gao confirm = confirmation of regulators of human RGS4-Galphao interaction. shares compounds with RGS16-Gao. RGS4-Galphao binding, multiplexed bead flow cytometry; actives lie on both sides. binding response (% of control), % at 10 µM. hit rate 4% among 1,700; in the data active = binding response below about 74% or above about 130%; inactive = in between
RGS19-Gao conf = confirmation of regulators of human RGS19-Galphao interaction | hit rate 5% among 1,700 | bead-based flow cytometry RGS19-Galphao binding; actives lie on both sides | response (percent of control binding), % at 10 µM | shares compounds with RGS16-Gao | AID 1841; in the data active = response below about 50% or above about 160%; inactive = in between;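 note: 100% = no compound control and 0% = blank background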
* hit, by the source's call; i = inactive; ? = inconclusive; . = not tested or not shown; [ ] = dose if it differs, or a comment. Compounds with a hit are over-represented: about 1.2% of the library has one in this group of screens. Unless noted, the rule behind the calls is not given here.

SMILES	Avidin fluor	GSH bead fluor	RGS4-Gao reg	RGS8-Gao reg	RGS16-Gao	RGS7-Gao reg	RGS-Gao	Avidin counter	RGS8-Gao confirm	RGS7-Gao single	RGS16-Gao conf	RGS4-Gao confirm	RGS19-Gao conf
CCC(=O)NC1=C(Cl)C(=O)C(NC(=O)CC)=C(Cl)C1=O	3	.	73.0	52.8*	8.6*	?	73.0*	-1.5	35.1*	54.0*	-3.1*	77.2	-6.5*
O=C(CS(=O)(=O)c1ccccc1)Nc1ccc(S(=O)(=O)Nc2ncccn2)cc1	13	9	34.8*	32.1*	26.3	35.0*	.	0.1	97.3	90.8	95.7	94.3	89.9
COc1ccc(NC(=O)NCCCN2CCN(c3ccccc3F)CC2)cc1	0	.	11.7*	22.0*	8.9*	?	.	1.5	111.8	113.7	111.5	113.4	103.5
Cn1c(SCCCC(=O)c2ccc(F)cc2)nnc1-c1ccncc1	9	16	100.1	99.5	105.2	101.8	.	.	.	.	.	.	.
O=C(CN1C(=O)COc2ccccc21)N(CCCN1CCOCC1)CC1CC=CCC1 (stereo not drawn)	.	45	.	.	.	.	.	-2.6	103.1	99.6	103.5	100.7	88.4
CC(NC(=O)c1sc2cc([N+](=O)[O-])ccc2c1Cl)C(C)(C)C (stereo not drawn)	2	10	98.3	79.7	15.2*	98.4	98.3*	1.0	64.8*	113.0	40.8*	88.7	15.9*
O=C(Cc1csc(N2CCOCC2)n1)N/N=C/c1ccc(O)c(O)c1O	5	12	66.2	57.2*	49.0	?	66.2*	i	72.0*	68.4*	69.8*	79.1	36.8*
CCOc1ccc(NC(=O)COC(=O)CCS(=O)(=O)c2ccc(C)cc2)cc1	11	17	100.4	102.3	112.8	100.4	.	.	.	.	.	.	.
COC1=C/C(=C/c2c(N)n3cc(C)sc3nc2=O)C=CC1=O	24	8	136.2	103.8	131.0	134.5	.	.	.	.	.	.	.
Cc1c(Cl)c(C(F)(F)F)nn1CC(=O)NCc1ccccc1	6	15	97.9	101.6	102.3	99.3	.	.	.	.	.	.	.
C[C@H](NC(=O)c1nc[nH]c1C(=O)NCc1ccccc1)C(=O)OC(C)(C)C	1	20	38.7*	41.9*	33.7	26.1*	.	0.3	103.3	95.8	99.4	95.5	99.2
C/C(=N\NC(=O)Cc1cccn1C)c1cccs1	-2	21	34.2*	29.5*	27.3	31.2*	.	-1.3	102.4	103.8	102.0	103.7	106.1
COc1ccc(-n2c(C)cc(-c3csc(N)n3)c2C)cc1	-5	8	12.9*	12.7*	0.5*	-0.7*	.	-1.5	98.1	100.0	99.0	100.4	107.3
O=C(C[n+]1ccc(/C=N/O)cc1)N(Cc1ccccc1)Cc1ccccc1	9	13	101.8	104.6	101.9	101.8	.	.	.	.	.	.	.
Cc1cc2cc(CCNC(=O)c3ccc(C)c([N+](=O)[O-])c3)c(=O)[nH]c2cc1C	-3	10	3.7*	16.5*	5.8	7.7*	.	0.2	101.5	103.3	101.5	101.5	96.1
COc1cc(C(=O)Nc2ccc(-n3cnnn3)c(C)c2)cc(OC)c1OC	1	20	25.1*	40.7*	24.0*	28.1*	.	-0.3	107.8	106.0	117.2	105.1	120.8
CCNC(=O)NC(=O)CSc1ccc(NC(C)=O)cc1	13	12	46.9*	72.5	57.7	54.4	.	-0.4	110.4	113.1	114.1	108.5	121.0
COc1ccc(NC2(c3ccc(Cl)cc3)C(=O)c3ccccc3C2=O)cc1	10	8	98.5	101.4	100.3	100.0	.	.	.	.	.	.	.
COc1ccccc1N1CCN(S(=O)(=O)c2ccc3c4c(cccc24)C(=O)N3)CC1	20	14	118.2	108.4	116.8	113.8	.	.	.	.	.	.	.
COc1cc(-c2nc(C)c(C(C)=O)n2O)ccc1OCC(=O)Nc1ccc(F)cc1	10	18	103.9	98.5	98.5	97.7	.	.	.	.	.	.	.
Cc1ccc(C)c(Cn2c(C)nc3c(sc(=S)n3-c3ccccc3)c2=O)c1	9	27	101.0	100.5	100.3	101.3	.	.	.	.	.	.	.
CCN(CC)CCCNC(=O)C1c2cc(OC)c(OC)cc2C(=O)N(C)C1c1cccs1 (stereo not drawn)	12	33	153.1*[activator]	153.1*[activator]	453.6	130.2	.	-0.9	105.2	98.1	110.3	103.4	103.4
O=C(Nc1ccccn1)NC1CCS(=O)(=O)C1 (stereo not drawn)	9	16	75.9	79.5	-92.4*	81.9	75.9*	-0.7	101.5	98.4	101.5	100.6	103.2
O=C(Cc1ccccc1Cl)Nc1nc2ccccc2[nH]1	6	.	100.7	101.2	100.5	?	.	.	.	.	.	.	.
CC(C)(C)NC(=O)c1cccc(NC(=O)c2ccc(NC(=O)c3ccco3)cc2)c1	10	29	98.7	100.9	99.7	101.7	.	.	.	.	.	.	.
SMILES	Avidin fluor	GSH bead fluor	RGS4-Gao reg	RGS8-Gao reg	RGS16-Gao	RGS7-Gao reg	RGS-Gao	Avidin counter	RGS8-Gao confirm	RGS7-Gao single	RGS16-Gao conf	RGS4-Gao confirm	RGS19-Gao conf
CCOc1ccc(-c2nn(-c3ccccc3)cc2/C=C2\SC(N)=NC2=O)cc1C	-2	20	22.4*	12.4*	1.8*	15.8*	.	2.8	102.0	101.5	102.5	101.4	102.7
Cc1nc2ccccc2nc1OCC(=O)Nc1cc(C(F)(F)F)ccc1N1CCOCC1	7	46	100.8	101.1	101.7	100.7	.	.	.	.	.	.	.
O=C(O)CCSc1ncnc2sc(-c3ccccc3)cc12	86*	.	262.4*[activator]	114.0	235.7*[activator]	?	.	-0.4	98.1	101.1	98.3	100.3	112.6
COc1cccc2[nH]c3c(Cl)ncnc3c12	20	10	98.4	99.8	103.6	96.0	.	.	.	.	.	.	.
CC(C)(C)NC(=O)NC(=O)COC(=O)c1cc[n+]([O-])cc1	207*	22	125.9	121.3	232.1	212.5*[activator]	125.9*	-1.2	100.1	96.3	100.8	98.8	103.3
Cc1ccc(NC(=O)Cn2c(-c3ccc(F)cc3)cnc2SCC(=O)Nc2c(C)cccc2C)cc1	15	16	101.9	104.3	104.2	103.3	.	.	.	.	.	.	.
